Drawing on PubChem BioAssay (NCI), this text covers growth for 40 compounds.

This is part of a sample that, as a whole, favours compounds with a hit. Of some 83,000 tested, about 20% had one in any assay.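 Negative percent growth values reflect cell death: -40 means 40% of the cells present at the start died, and -100 means all died.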 Values without a mark were called inactive. Activity calls are given as the source filed them.

The test concerns ACHN renal. Nature of the test: NCI-60 one-dose screen, 48 h (100 = growth as untreated, 0 = no growth, -100 = all killed). Particulars: 10 µM unless noted. The method, then:
Growth inhibition of the ACHN human tumor cell line is measured as a screen for anti-cancer activity. Cells are grown in 96 well plates and exposed to the test compound for 48 hours. Compounds are tested at a single concentration, which is 10^-5 M for most compounds. The reported endpoint is percent growth (GI% or GIPRCNT), where numbers from 0 - 100% represent growth inhibition, and numbers from -100% - 0 represent cell death. For example, a value of 40 represents 60% growth inhibition. A value of 0 means no net growth occurred over the course of the experiment. A value of -40 indicates 40% of cells at the beginning of the experiment died by the end of the experiment. A value of -100 means all cells are dead at the end of the experiment.
NCI-60 Human Tumor Cell Lines Screen was performed using the standard one-dose NCI protocol, which is described in more detail at https://dtp.cancer.gov/discovery_development/nci-60/default.htm.
Compounds with GIPRCNT values below 10 were considered active. Activity score was based on GIPRCNT using the following formula: […]
Score is 0 for GIPRCNT values of 100 or above, 50 for GIPRCNT values of 0, and 100 for GIPRCNT values of -100.
On to `O=C(Nc1nc2ccccc2s1)c1ccc(F)cc1`, for which the growth is 98%.
As to `CCn1c(SCC(=O)N/N=C(\C)c2ccc(Cl)cc2)nc2c1c(=O)n(C)c(=O)n2C`, the growth was 99.5%.
Regarding `O=C1NC(=O)C(Cc2ccc(OCc3ccc(-c4ccc(Cl)cc4Cl)cc3)cc2)S1` (stereo not given), the growth was 55.2%.
`O=C(/C=C/c1ccccc1)Nc1ncc(Cc2ccccc2Cl)s1`: the growth is 33.3%.
Next, `Nc1cc(C(=O)NC[C@H]2CN(c3ccc(N4CCC(C(=O)O)CC4)cc3)C(=O)O2)ccc1Cl`: 101%.
Take `COC(=O)c1c2c(c(C)[n+]([O-])c1C)C(=O)C(NCc1cccc(OC)c1)=CC2=O`: the growth was 47.8%.
For `Clc1ccc2c(NC3CCC(N4CCOCC4)CC3)ccnc2c1` (stereo not given), the growth is 73.8%.
`COc1ccc2c(c1)N(CCO)C1=C(C(=O)OC1)C2c1cccc(F)c1` (stereo not given): the growth was 27.6%.
Regarding `OCCn1cc(-c2nc(-c3c[nH]c4ncccc34)cs2)c2cc(F)ccc21`, the growth is 65.8%.
To `C=CCn1c(C)nc2ccc(Nc3nc(Nc4ccc5nc(C)n(CC=C)c5c4)c4ccccc4n3)cc21` belongs -80% (active); to `O=C(O)CCCN1C(=O)/C(=C/c2cn(-c3ccccc3)nc2-c2ccc([N+](=O)[O-])cc2)SC1=S`, 56.8%; to `CC(C)COc1nc2c(c(=O)n(C)c(=O)n2C)n1C`, 102%.
Regarding `Oc1c(Br)cc(Br)c2ccc(Cn3cc(-c4ccc(C(F)(F)F)cc4)nn3)nc12`, the growth is 26.4%.
With `NC(=O)C(=O)c1ccccc1NC=O`, the growth was 94.8%.
Next, `CCOC(=O)c1ccc(NC(=O)c2nc(-c3cc(OC)c(OC)c(OC)c3)n(-c3ccc(Cl)cc3)n2)cc1`: 94.1%; `O=c1[nH]c(-c2ccccc2)nc2sc3cc(O)ccc3c12`: 76.2%.
As to `CCOC(=O)C1=C(c2ccccc2)N=C2SC=C(c3ccc(Cl)cc3)N2C1c1ccc(Br)cc1` (stereo not given), the growth was 87.3%.
Take `O=C1/C=C/[C@@H](O)[C@@H]2C[C@@H](O)C[C@H]2/C=C/CCC[C@H](CCc2ccccc2)O1`: the growth is 7.03% (active).
Next, `CCOCCNC1=C(Cl)C(=O)c2ccccc2C1=O`: 110%; `O=C1/C(=C\c2ccc3nccnc3c2)SC(=S)N1CCc1ccc(O)cc1`: 94%.
To `O=C(Nc1cccc(-c2ccc(Cl)c(C(F)(F)F)c2)c1)C1CCN(Cc2cccc3cccnc23)CC1` belongs -90.6% (active).
To `O=C(CN1CCCCC1)Nc1nc(-c2cc3ccccc3oc2=O)cs1` belongs 100%.
As for `COc1ccc(F)cc1/C=C/C(=O)/C=C(/C=C/c1cc(F)ccc1OC)OB(F)F`, the growth was 2.25% (active).
In the case of `COc1ccccc1CNc1c2ccccc2nc2ccccc12`, the growth is 22.7%.
Turning to `CCN(CC)CC(O)COc1c(Br)c(Br)c(Br)c2c1OC(C)(C)C2` (stereo not given), the growth is 97.9%.
Turning to `O=C(/C=C/c1cccc(Cl)c1)c1ccc(Nc2nc(Nc3ccc(F)cc3)nc(Nc3ccc(Cl)cc3)n2)cc1`, the growth was 116%.
Next, `O=C1Nc2ccccc2/C1=C/c1cccn1CCCCn1c2ccccc2c(=O)c2ccccc21`: 76.3%.
Next, `O=C1Nc2ccccc2/C1=C/c1nc2ccccc2c(=O)[nH]1`: 91.9%.
Take `O=C(CSC(=S)n1cnnc1)NC(=O)c1ccccc1`: the growth was 105%.
To `COCCn1cc(-c2nc(-c3cc4cccnc4[nH]3)cs2)c2cc(OC)ccc21` belongs 22.4%.
To `O=c1scc(-c2ccc(C(F)(F)F)cc2)s1` belongs 99.8%; to `CCNCCNc1cc(C2CCCCC2)c(C#N)c2nc3ccccc3n12`, -52.2% (active); to `COCCn1cc(-c2csc(-c3cn(C)c4ccc(Br)cc34)n2)c2cccnc21`, 57.1%.
Next, `CCOC(=O)C1=C(N)Oc2c(sc3c(F)cccc23)C1c1ccc(O)cc1` (stereo not given): 42.3%; `Cc1cc(N2CCCCC2)cc(C)c1-c1csc(NC(=O)c2ccncc2)n1`: 56.8%; `COc1cc2c(cc1OCCCN1CCN(CCCOc3cc4c(cc3OC)C(=O)N3CC(F)(F)C[C@H]3C=N4)CC1)N=C[C@@H]1CC(F)(F)CN1C2=O`: 78.3%.
`COc1ccc(C/C(C)=C(\c2ccc(Cl)cc2)c2ccc(OCCN3CCCCC3)cc2)cc1`: the growth is 92.3%.
Consider `Cc1ccccc1/C=C/C(=O)c1cccc(OCCCOc2cccc(C(=O)/C=C/c3ccccc3C)c2)c1`, for which the growth was 102% [3 µM].
`O=C(/C=C/c1cn(-c2ccccc2)nc1-c1ccc(Cl)cc1)c1ccc(F)cc1`: the growth is 77.7%.
To `c1ccc([P+](c2ccccc2)(c2ccccc2)c2ccc3c4ccc([P+](c5ccccc5)(c5ccccc5)c5ccccc5)c5cccc(c6cccc2c63)c54)cc1` belongs 41.3%.
